For test [1], the system named is Wnt5a (protein binding on small-molecule microarray). Kind of test: small molecules binding Wnt5a protein – biophysical, small-molecule microarray, 635/667 nm fluorescence, primary screen (AID 1142).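 Further: fluorescence read at 667 nm with signal to noise per printed feature.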 As to conditions: 635 nm fluorescence, higher = more signal.
Test [2] can be described thus: ATP-based viability of Huh7 replicon cells – cell-based, CellTiter-Glo luminescence, basal, 48 h, cytotoxicity control for HCV replication inhibitor project, primary screen (AID 1143).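 Further: Huh7 hepatoma cells carrying a hepatitis C replication reporter with no stimulus; test concentration not given here.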 As to conditions: higher = more signal, called active from +8 up or from −8 down. In general terms: Replicon systems follow genome replication, usually without infectious particles.
Test [3] is described as follows: Pseudomonas biofilm growth suppression – PAO1 strain, BacTiter-Glo luminescence, LB-PBS, primary screen (AID 1144). As to conditions: P. aeruginosa PAO1 biofilm, 12 h, higher = more signal.
Test [4] is described as follows: basal CRE-LacZ reporter activity in PC12 – cell-based, unstimulated, primary screen (AID 1145). As to conditions: no forskolin, luminescence, 4.5 h, higher = more signal, called active from +8 up or from −8 down.
Test [5] is described as follows: forskolin-driven CRE-LacZ activity in PC12 – cell-based, CRE-LacZ reporter, forskolin-stimulated, primary screen (AID 1146).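 Further: PC12 cells with 6xCRE LacZ reporter stimulated by forskolin 10 µM; beta-galactosidase reporter signal reflecting CREB driven transcription.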 To be noted: luminescence, 4.5 h, higher = more signal, called active from +8 up or from −8 down.
Test [6] deals with Streptavidin (Streptomyces avidinii) (UniProt P22629). Kind of test: compounds binding control protein streptavidin – biophysical, small-molecule microarray, 635/667 nm fluorescence, artefact control for SMM compound annotation, primary screen (AID 1147).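 Further: signal reflects streptavidin binding to arrayed compounds as a control protein.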 To be noted: higher = more signal.
A short description of test [7]: probe aInhba binding on compound microarray – biochemical, small-molecule microarray, 635/667 nm fluorescence, primary screen (AID 1148).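 Further: score merges 667nm spot fluorescence with signal-to-noise for antibody binding to printed compounds.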 To be noted: higher = more signal.
In test [8] the target is Torsin-1A (Homo sapiens) (UniProt O14656). The experiment in a line: TOR1A wild-type binding on microarray – cell lysate, small-molecule microarray, lysate, 635/667 nm, primary screen (AID 1149). To be noted: COS7 hTOR1A-WT lysate, 635 nm fluorescence, higher = more signal.
Test [9] has the same target. Kind of test: torsin A mutant lysate binding on microarrays – cell lysate, small-molecule microarray, COS7 lysate, 635/667 nm fluorescence, primary screen (AID 1150).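 Further: score pools 667 nm emission and signal to noise measuring lysate protein binding.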 As to conditions: COS7 hTOR1A mutant lysate, 635 nm fluorescence, higher = more signal.
Test [10] has as its system Sonic hedgehog protein (Shh). Kind of test: Sonic hedgehog microarray binding compounds – biochemical, small-molecule microarray, 635/667 nm fluorescence, primary screen (AID 1151).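 Further: Shh protein binding to compounds spotted on small-molecule microarray slides; score combines spot fluorescence intensity with signal-to-noise across triplicate slides.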 To be noted: 635 nm fluorescence, higher = more signal.
The nature of test [11]: optical density shifts of acrAB sulA E. coli – strain DRC41, OD650, 48 h, E. coli filamentation inducer project, primary screen (AID 1152).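 Further: E. coli MC1000 strain DRC41 lacking acrAB efflux pump and sulA.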 As to conditions: higher = more signal, called active from +8 up or from −8 down.
Test [12] can be described thus: probe aLefty1 binding on compound microarray – biochemical, small-molecule microarray, 635/667 nm fluorescence, primary screen (AID 1153).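 Further: score merges spot fluorescence with signal-to-noise ratio from the scanned slide images.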 As to conditions: higher = more signal.
Test [13] in a line: plasmodial surface anion channel blockers, osmotic lysis – cell-based, P. falciparum Indochina, OD700, 1 h, primary screen (AID 1154). As to conditions: P. falciparum Indochina infected RBC osmotic lysis, higher = more signal, called active from +8 up or from −8 down.
A short description of test [14]: plasmodial surface anion channel blockers, osmotic lysis – cell-based, P. falciparum Indochina, OD700, 2 h, primary screen (AID 1155).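 Further: lysis reports solute entry through the parasite surface anion channel PSAC.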 As to conditions: P. falciparum Indochina infected erythrocytes, higher = more signal, called active from +8 up or from −8 down.
The nature of test [15]: changes in parasitized red cell lysis, either direction – P. falciparum Indochina, OD700, 3 h, PSAC antagonist project, primary screen (AID 1156). As to conditions: P. falciparum-infected erythrocytes, osmotic lysis, higher = more signal, called active from +8 up or from −8 down.
A short description of test [16]: plasmodial surface anion channel blockers, osmotic lysis – cell-based, P. falciparum Indochina, OD700, 18 h, primary screen (AID 1157). As to conditions: P. falciparum Indochina infected erythrocytes, osmotic lysis OD700, 18 h; higher = more signal, called active from +8 up or from −8 down.
Test [17] can be described thus: S6 kinase pathway phospho-S6 level changes – cell-based, A549, cytoblot, luminescence, serum-stimulated, primary screen (AID 1158).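 Further: serum-stimulated A549 lung adenocarcinoma cells; signal is phosphorylated S6 detected by cytoblot immunostaining with HRP secondary.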 As to conditions: 5 h, higher = more signal.
Test [18] has as its target NADPH oxidase 2 (Homo sapiens) (UniProt P04839). Kind of test: compounds shifting NOX2 Amplex Red fluorescence – cell-based, HEK293-NOX2, PMA-stimulated, NOX inhibitor project, primary screen (AID 1159). Further: test concentration not given here. As to conditions: 45 min, higher = more signal, called active from +8 up or from −8 down.
In test [19] the target is NADPH oxidase 4 (Homo sapiens) (UniProt Q9NPH5). The experiment in a line: compounds shifting NOX4 Amplex Red fluorescence – cell-based, HEK293-NOX4, tetracycline-induced, NOX inhibitor project, primary screen (AID 1160). To be noted: HEK293-NOX4, Amplex Red H2O2 fluorescence, 45 min; higher = more signal, called active from +8 up or from −8 down.
The target in test [20] is NADPH oxidase 5 (Homo sapiens) (UniProt Q96PH1). Kind of test: compounds shifting NOX5 Amplex Red fluorescence – cell-based, HEK293-NOX5, NOX inhibitor project, primary screen (AID 1161). To be noted: HEK293-NOX5, ionomycin, 45 min, higher = more signal.

The source made the active and inactive calls. Unless noted, how the calls were made is not given here.

Chain of Torsin-1A (Homo sapiens) (O14656 whole entry, looked up): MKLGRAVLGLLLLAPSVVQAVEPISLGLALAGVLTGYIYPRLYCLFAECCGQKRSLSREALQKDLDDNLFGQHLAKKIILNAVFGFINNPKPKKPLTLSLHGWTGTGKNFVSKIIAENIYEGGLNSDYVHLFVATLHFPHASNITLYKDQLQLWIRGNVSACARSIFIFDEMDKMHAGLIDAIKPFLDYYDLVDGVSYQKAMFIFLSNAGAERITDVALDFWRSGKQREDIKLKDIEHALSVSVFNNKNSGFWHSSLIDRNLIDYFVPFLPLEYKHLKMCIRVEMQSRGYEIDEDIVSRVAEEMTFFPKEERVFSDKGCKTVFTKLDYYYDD
Chain of NADPH oxidase 2 (Homo sapiens) (P04839 whole entry, looked up): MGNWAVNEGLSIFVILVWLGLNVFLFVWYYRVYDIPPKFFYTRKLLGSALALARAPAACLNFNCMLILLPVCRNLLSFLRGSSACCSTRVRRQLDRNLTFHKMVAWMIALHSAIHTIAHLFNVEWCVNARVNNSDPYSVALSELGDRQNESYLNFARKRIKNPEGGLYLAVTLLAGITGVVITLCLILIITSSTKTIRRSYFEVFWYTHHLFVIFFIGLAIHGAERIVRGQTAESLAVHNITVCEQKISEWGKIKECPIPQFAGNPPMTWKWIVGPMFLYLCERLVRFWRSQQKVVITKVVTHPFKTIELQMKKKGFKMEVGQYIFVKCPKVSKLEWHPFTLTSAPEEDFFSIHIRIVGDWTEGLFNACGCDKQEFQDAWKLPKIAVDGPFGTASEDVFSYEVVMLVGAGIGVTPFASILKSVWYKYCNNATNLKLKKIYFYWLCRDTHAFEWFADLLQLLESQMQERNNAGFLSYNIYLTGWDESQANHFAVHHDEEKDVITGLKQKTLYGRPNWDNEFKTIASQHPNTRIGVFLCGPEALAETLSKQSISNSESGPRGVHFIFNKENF
Chain of NADPH oxidase 4 (Homo sapiens) (Q9NPH5 whole entry, looked up): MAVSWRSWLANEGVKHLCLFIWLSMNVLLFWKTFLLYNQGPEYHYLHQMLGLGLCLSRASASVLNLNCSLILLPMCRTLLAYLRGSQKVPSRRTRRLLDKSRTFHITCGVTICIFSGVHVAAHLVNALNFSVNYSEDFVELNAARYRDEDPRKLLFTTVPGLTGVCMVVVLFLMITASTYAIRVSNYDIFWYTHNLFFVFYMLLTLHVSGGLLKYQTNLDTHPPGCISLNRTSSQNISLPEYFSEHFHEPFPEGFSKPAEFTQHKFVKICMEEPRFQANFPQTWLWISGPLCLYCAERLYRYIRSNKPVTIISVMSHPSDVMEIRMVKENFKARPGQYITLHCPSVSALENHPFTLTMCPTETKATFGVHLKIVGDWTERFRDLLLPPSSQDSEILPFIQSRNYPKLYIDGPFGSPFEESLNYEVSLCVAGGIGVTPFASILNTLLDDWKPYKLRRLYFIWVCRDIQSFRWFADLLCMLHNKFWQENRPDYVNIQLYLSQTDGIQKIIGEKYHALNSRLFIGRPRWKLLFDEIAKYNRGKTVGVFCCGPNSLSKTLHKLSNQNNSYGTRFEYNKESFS
Chain of NADPH oxidase 5 (Homo sapiens) (Q96PH1 whole entry, looked up): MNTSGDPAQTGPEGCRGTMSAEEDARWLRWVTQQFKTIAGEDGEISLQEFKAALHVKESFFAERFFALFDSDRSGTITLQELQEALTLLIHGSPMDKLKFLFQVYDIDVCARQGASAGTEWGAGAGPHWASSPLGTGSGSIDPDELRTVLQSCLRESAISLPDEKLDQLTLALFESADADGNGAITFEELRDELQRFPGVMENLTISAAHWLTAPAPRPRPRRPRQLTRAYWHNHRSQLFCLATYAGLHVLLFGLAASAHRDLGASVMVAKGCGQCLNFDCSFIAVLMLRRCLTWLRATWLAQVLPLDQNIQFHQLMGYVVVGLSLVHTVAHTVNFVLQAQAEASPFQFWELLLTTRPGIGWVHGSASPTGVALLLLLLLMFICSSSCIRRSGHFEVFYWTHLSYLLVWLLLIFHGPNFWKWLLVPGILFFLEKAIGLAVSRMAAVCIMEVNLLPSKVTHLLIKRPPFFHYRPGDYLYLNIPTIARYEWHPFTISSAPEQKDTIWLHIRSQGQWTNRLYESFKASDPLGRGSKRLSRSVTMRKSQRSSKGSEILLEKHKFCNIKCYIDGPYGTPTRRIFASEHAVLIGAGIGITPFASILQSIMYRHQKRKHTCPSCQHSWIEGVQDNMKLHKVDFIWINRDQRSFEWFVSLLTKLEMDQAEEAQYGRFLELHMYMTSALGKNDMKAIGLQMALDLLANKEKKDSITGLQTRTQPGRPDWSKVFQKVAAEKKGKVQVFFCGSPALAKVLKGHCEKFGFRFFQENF
Chain of Streptavidin (Streptomyces avidinii) (P22629 whole entry, looked up): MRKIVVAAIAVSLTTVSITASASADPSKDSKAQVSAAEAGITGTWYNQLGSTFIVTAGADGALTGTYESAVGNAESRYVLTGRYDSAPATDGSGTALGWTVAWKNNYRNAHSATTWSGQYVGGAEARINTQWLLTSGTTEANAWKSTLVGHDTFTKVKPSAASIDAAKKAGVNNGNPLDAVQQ

`CCOC(=O)[C@H](Cc1ccccc1)NC(=O)CCC1CC(OC(=O)NCc2ccc3c(c2)OCO3)CC2(CCCC(COC(=O)NCCCN3CCCC3=O)O2)O1` (stereo not given in full): the composite z-score was 0.0512 in test [1]; 0.669 in test [6]; -0.0736 in [7]; 0.408 in [8]; 0.078 in [9]; 1.53 in [10]. In addition, the composite z-score in [12] is -0.572. For the same compound, the z-score in test [2] was -1.98 (inactive); in test [3], 0.14 (inactive); in test [4], 1.01 (inactive); in test [5] it was -0.257 (inactive); in test [11], 0.169 (inactive); in test [13], -0.709 (inactive). In addition, the z-score in test [14] was 0.274 (inactive); in test [15], 0.218 (inactive); in test [16] it was 0.151 (inactive); in test [17] it was 0.125; in test [18], 0.996 (inactive); in [19], 0.689 (inactive). For the same compound, in [20], the z-score was -0.044.

With `O=C1C2=CC[C@H]3C(=O)N(C[C@@H]4CCCO4)C(=O)[C@H]3[C@H]2[C@H](O)[C@@H]2O[C@H]12`, the composite z-score was 0.487 in test [1]; 0.19 in [6]; -0.12 in [7]; 0.863 in [8]; 0.511 in test [9]; -0.331 in [10]. Also, in [12], the composite z-score was -0.0969. Also, the z-score is -4.97 (inactive) in test [2]; 0.846 (inactive) in [3]; 0.0664 (inactive) in [4]; 21.2 (active) in test [5]; 0.194 (inactive) in test [11]; -0.303 (inactive) in [13]. Further, the z-score was 0.59 (inactive) in test [14]; -0.2 (inactive) in test [15]; 0.108 (inactive) in test [16]; 0.177 in test [17]; -1.35 (inactive) in [18]; -0.219 (inactive) in [19]. In addition, in test [20], the z-score is 0.271.

Consider `CC1(C)O[C@H]2OC([C@H](O)CON3C(=O)c4ccccc4C3=O)[C@H](O)[C@H]2O1` (stereo not given in full), for which the composite z-score in test [1] was -0.0105; in test [6] it was -0.467; in test [7], 0.0319; in test [8], 0.0012; in test [9], 0.129; in test [10], 0.0991. Moreover, the composite z-score in test [12] was -0.352. For the same compound, the z-score in [2] is 0.929 (inactive); in test [3], 0.425 (inactive); in [4], 0.831 (inactive); in test [5] it was 0.266 (inactive); in [11], 0.336 (inactive); in test [13], -0.36 (inactive). The z-score in test [14] was -0.215 (inactive); in [15], -0.356 (inactive); in test [16], -0.266 (inactive); in [17], -0.339; in test [18], 0.821 (inactive); in test [19] it was 0.146 (inactive). Further, the z-score in test [20] was found to be 0.145.

As for `CCCCOC(OCCCC)C(O)CSc1ccc2ccccc2c1` (stereo not given), the composite z-score in test [1] is 0.133; in [6], 0.465; in test [7], -0.282; in test [8], 0.453; in test [9], -0.0078; in test [10], 0.789. In test [12], this compound registered a composite z-score of -0.103. Besides, the z-score in [2] was -0.657 (inactive); in test [3], -0.315 (inactive); in [4] it was 1.01 (inactive); in [5], 0.257 (inactive); in [11], 0.278 (inactive); in test [13], 5.46 (inactive). Also, the z-score in test [14] is 0.667 (inactive); in test [15], -1.43 (inactive); in test [16], 0.248 (inactive); in test [17], -0.455; in [18], -0.28 (inactive); in test [19], -0.657 (inactive). Besides, the z-score in test [20] is -3.7.

In the case of `CC#CCOCCC=C1c2ccccc2[C@@H](OC)[C@@H]1C`, the composite z-score is 0.179 in test [1]; -0.534 in [6]; -0.122 in [7]; 0.147 in test [8]; 0.481 in [9]; 0.584 in test [10]. This compound returned a composite z-score in test [12] of -0.0004. Further, the z-score was 0.447 (inactive) in test [2]; -0.445 (inactive) in test [3]; 1.42 (inactive) in [4]; -0.146 (inactive) in test [5]; 0.673 (inactive) in test [11]; 1.25 (inactive) in test [13]. For the same compound, the z-score in test [14] was -0.16 (inactive); in [15] it was -0.156 (inactive); in [16] it was 0.0739 (inactive); in test [17], -0.161; in test [18] it was 0.114 (inactive); in test [19] it was 0.936 (inactive). The z-score in test [20] was 0.696.

The record behind these values is PubChem BioAssay.
